Values joined by “and” are separate entries in the source; they are usually repeats but may differ in a detail not shown here. Equal values may be shown once. Among all 340,000 compounds or so, about 1,200 (0.35%) were called active.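 Rule for the calls: active = potentiation over 3 SD above the plate norm (cut at about 30% in these data); inactive = the rest.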 What follows is part of a selection rich in actives, with near analogues and random picks from the rest. The source holds several records for some structures; these can differ, active in one and inactive in another.

The target in this assay is D(2) dopamine receptor (Homo sapiens) (UniProt P14416). Put plainly: HTS Assay for Positive Allosteric Modulators of the Human D2 Dopamine Receptor: Primary Screen for Potentiators. Note: 0% is about no effect. To be noted: HEK293 T-REx D2, calcium flux, EC20 dopamine potentiation; at 10 µM; stronger effect = higher value. The text has this: NIH Chemical Genomics Center [NCGC] NIH Molecular Libraries Probe Centers Network [MLPCN] MLPCN Grant: NS064831-01 Assay Submitter (PI): David Sibley Dopamine receptors (DARs) are involved in the etiology and/or therapy of a number of neuropsychiatric and endocrine disorders. For instance, all receptor-based antiparkinsonian drugs work via stimulating the D2 DAR subtype whereas all FDA-approved antipsychotic agents are antagonists of this receptor. […] There are three different types of allosteric modulators that we are seeking, two of which will stimulate or augment receptor signaling, allosteric agonists and potentiators, while the third, allosteric antagonists, will attenuate receptor signaling. The present primary screening assay measures compound potentiation of an EC20 dopamine response by tracking calcium flux in a […], inducible Hek293 Trex D2 cell line.
D(2) dopamine receptor (Homo sapiens), sequence (P14416 whole entry, looked up): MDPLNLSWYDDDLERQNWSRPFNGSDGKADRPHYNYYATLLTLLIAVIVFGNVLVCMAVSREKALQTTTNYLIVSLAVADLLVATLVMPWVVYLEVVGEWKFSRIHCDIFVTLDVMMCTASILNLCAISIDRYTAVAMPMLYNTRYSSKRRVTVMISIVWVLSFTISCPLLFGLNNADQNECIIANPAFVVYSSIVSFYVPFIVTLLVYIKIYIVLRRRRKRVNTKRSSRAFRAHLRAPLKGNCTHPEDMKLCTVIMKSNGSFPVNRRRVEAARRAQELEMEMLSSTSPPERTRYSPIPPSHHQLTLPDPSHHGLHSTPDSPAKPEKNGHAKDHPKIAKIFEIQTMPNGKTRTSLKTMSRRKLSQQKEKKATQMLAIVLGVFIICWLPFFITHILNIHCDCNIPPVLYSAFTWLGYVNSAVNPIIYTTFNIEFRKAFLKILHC
Freshly passaged cells are plated in 1536 well black, clear bottom plates at a density of 4000 cells/well in 3 ul of complete media containing 1x tetracycline inducer. After an overnight incubation at 30 C in 5% CO2, cells are loaded with 2 ul of the no wash Calcium Assay Kit (ABD Bioquest) and incubated at room temperature for 30 to 90 minutes. A 10 cycle (1 second/cycle) baseline measurement is taken and then the FDSS online 1536 pintool delivers 23 nl of compound library (as well as dopamine controls) to the plate. The plate is measured for kinetically at 1 cycle/sec for 180 seconds and is considered to be the agonist portion of the assay (eg, compounds which activate a positive calcium response during this portion are flagged as potential agonists). Following the 180 second read, 1 ul of an EC20 of dopamine is delivered by an onboard pipette head. Measurements are taken kinetically for an additional 180 seconds.
With `CC(C)c1ccc(NC(=O)NC2CCCCC2)cc1`, the potentiation was 4% (inactive).

Take `CC1=CC(C)(C)NC(=S)N1NC(=O)c1ccccc1Cl`: the potentiation is 35.1% (active).

In the case of `CCOC(=O)CN1CCC(c2ccccc2)CC1`, the potentiation is -9.51% (inactive).

For `COc1ccc(NC(C)=O)cc1NC(=O)CN1CCN(C2c3ccccc3-c3ccccc32)CC1`, the potentiation is 30.8% (active).

For `CC(C)(C)c1ccc(C(=O)NCC(c2ccco2)S(=O)(=O)c2ccc(F)cc2)cc1` (stereo not given), the potentiation was 2.19% (inactive).

Take `Cc1ccc(C)c(Oc2c(C(F)(F)F)oc3c(CN4CCN(C)CC4)c(O)ccc3c2=O)c1`: the potentiation was -2.95% (inactive).

In the case of `Cc1cc(C)n2nc(SCC(N)=O)nc2n1`, the potentiation is 16.2% (inactive).

For the molecule `Cc1ccc(C(=O)CSc2nc3ccccc3c(=O)n2N)o1`, the potentiation was 2.64% (inactive).

For the molecule `COc1cc(OC)c(C(=O)OCC(=O)N2CC(=O)Nc3ccccc32)cc1OC`, the potentiation is 35.4% (active).

As to `COc1ccc(C2=NOC(C(=O)NCc3ccco3)C2)cc1OC` (stereo not given), the potentiation is 32.1% (active).

For `Cc1ccccc1-c1nc(SCC(=O)N(C)c2ccccc2)c2c(=O)n(C)c(=O)n(C)c2n1`, the potentiation was -12.5% (inactive).

Regarding `COc1cccc(CSc2nc3nc(C)cc(C)n3n2)c1`, the potentiation is -5.34% (inactive).

Take `CCOC(=O)C1CCN(c2ncnc3c2oc2ccc(Br)cc23)CC1`: the potentiation is 34.7% (active).

As to `COc1ccc(-n2ccn(CC(=O)Nc3ccc(C)c(C)c3)c(=O)c2=O)cc1OC`, the potentiation was 6.27% (inactive).

`Cc1nc2ccccc2n1CC(=O)N/N=C/c1cccs1`: the potentiation is 0.665% (inactive).

Consider `O=C(CCNS(=O)(=O)c1ccccc1)NCCCc1ccccc1`, for which the potentiation is -12.4% (inactive).

As for `CCC(C)n1[nH]c(=O)c2c(C)cc(C)nc21` (stereo not given), the potentiation was 1.22% (inactive).

Take `O=C(CC1(O)C(=O)N(CN2CCOCC2)c2ccccc21)c1ccccc1` (stereo not given): the potentiation was -7.42% (inactive).

For `Cc1ccccc1CNC(=O)CCc1cn(Cc2ccccc2C)c2ccccc12`, the potentiation is -1.4% (inactive).

For `O=C(NCCCN1CCN(c2cccc(Cl)c2)CC1)c1nnc(Cc2ccc(F)cc2Cl)o1`, the potentiation was -20.3% (inactive).

`COc1ccccc1NC(=O)C1=C(C)Nc2ncnn2C1c1sccc1C` (stereo not given): the potentiation was 14.1% (inactive).

As to `CCOC(=O)c1ccc(NC(=O)c2csc3c2CCCCC3)cc1`, the potentiation is 1.32% (inactive).

For the molecule `COc1cn(CC(=O)Nc2cccc(C)c2C)c(CN2CCCCC2)cc1=O`, the potentiation is -2.25% (inactive).

For the molecule `CCOC(=O)c1c(C)nc(-c2ccccc2)nc1NC(=O)C(C)C`, the potentiation is 32.3% (active).

Consider `Cc1n[nH]c(=O)nc1N/N=C/c1cccs1`, for which the potentiation was 36.2% (active).

Take `CN1CCN(C2(CNC(=O)COc3ccc(C(C)(C)C)cc3)CCCCC2)CC1`: the potentiation is -18.8% (inactive).

With `CCCCS(=O)(=O)c1oc(-c2cccs2)nc1S(=O)(=O)c1ccccc1`, the potentiation is 3.55% (inactive).

On to `CCOC(=O)c1ccc(NC(=O)CCS(=O)(=O)c2ccc3c(c2)oc(=O)n3C)cc1`, for which the potentiation is -4.33% (inactive).

In the case of `C=CCn1c(SCn2nnc3ccccc3c2=O)nnc1-c1ccc(Cl)cc1`, the potentiation is 3.09% (inactive).

`COc1ccc(C(=O)OCC(=O)N2CC(=O)Nc3ccccc32)cc1Br`: the potentiation was -9.38% (inactive).

Consider `CN(c1ccc(C(=O)NCc2ccccn2)cc1)S(C)(=O)=O`, for which the potentiation was 42.4% (active).

With `Cn1c(=O)[nH]c(=O)c2c1nc(N1CCN(C(c3ccccc3)c3ccccc3)CC1)n2CCO`, the potentiation was 3.98% (inactive).

`Cc1c(NC(=O)Nc2ccccc2Cl)sc(=S)n1C`: the potentiation was 37% (active).

In the case of `CN1CCN(C(=O)/C(=C\c2cccs2)NC(=O)c2cccs2)CC1`, the potentiation was 15.2% (inactive).

In the case of `Cc1ccc(-c2cn(S(=O)(=O)c3cccc([N+](=O)[O-])c3)nc2N)cc1`, the potentiation is 30.3% (active).

Turning to `Cc1cccc(NC(=O)c2ccc3nc(C(C)C)oc3c2)c1C`, the potentiation is -11.3% (inactive).

Take `CCN(CC(=O)Nc1ccccc1OC)C(=O)CC1CC2CCC1C2` (stereo not given): the potentiation was 5.39% (inactive).

As to `COCCCNC(=S)NNC(=O)C(O)(c1ccccc1)c1ccccc1`, the potentiation was -5.53% (inactive).

As to `Cc1cc(C)c2oc(-c3cccc(NC(=O)c4cccc(F)c4)c3C)nc2c1`, the potentiation was -6.15% (inactive).

For the molecule `O=C(NCc1cc(F)cc(C(F)(F)F)c1)C1CCC(=O)N(C2CCCC2)C1` (stereo not given), the potentiation is 39% (active).

For the molecule `Cc1ccc(CNC(=O)C2CC(=O)N(C3CCCCCCC3)C2)cc1` (stereo not given), the potentiation is 7.03% (inactive).

For `O=C(Nc1nnc(C2CC(=O)N(c3ccc(Cl)cc3)C2)s1)c1ccco1` (stereo not given), the potentiation was -13.1% (inactive).

In the case of `Cc1cc(F)ccc1NS(=O)(=O)c1ccc(-n2cccn2)cc1`, the potentiation is -0.96% (inactive).

Regarding `CCN(C(=O)c1sc2cc(OC)ccc2c1Cl)c1ccccc1`, the potentiation was -5.49% (inactive).

As to `Cc1cc(C)n(S(=O)(=O)c2cccc([N+](=O)[O-])c2)n1`, the potentiation is 2.11% (inactive).

Regarding `CCOC(=O)Cc1csc(NC(=O)CSc2ccc(Br)cc2)n1`, the potentiation was -0.963% (inactive).

Regarding `CCOC(=O)c1cn[nH]c1NC(=S)Nc1ccccc1`, the potentiation was 3.61% (inactive).

`COc1ccc(Cn2ccnc2SCC(=O)Nc2ccc3c(c2)OCO3)cc1`: the potentiation is 1.53% (inactive).

`CCn1c(CN2CCC(C)CC2)nc2cc(NC(=O)c3ccccc3[N+](=O)[O-])ccc21`: the potentiation is -38.3% (inactive).

`Cc1sc(C2C(C#N)=C(N)N(c3cccc(Cl)c3)C3=C2C(=O)CCC3)cc1CN1CCOCC1` (stereo not given): the potentiation is -0.593% (inactive).

In the case of `COc1ccc(CNC(=O)C2CC(c3ccc(C(F)(F)F)cc3)=NO2)cc1` (stereo not given), the potentiation was 11.9% (inactive).

For the molecule `Cc1cc2c(=O)n(C)c(SCC(=O)c3cc4ccccc4o3)nc2s1`, the potentiation was 30.1% (active).

For `Cc1[nH]c2ccccc2c1C(=O)COC(=O)c1c(-c2ccccc2)noc1C`, the potentiation was 8.38% (inactive).

Consider `COc1cc(OC)cc(C(=O)Nc2cc3nn(-c4ccccc4)nc3cc2Cl)c1`, for which the potentiation was 29.9% (inactive).

For the molecule `COc1ccccc1CNC(=O)C(=O)NCC(c1ccco1)S(=O)(=O)c1ccc(F)cc1` (stereo not given), the potentiation was 11.5% (inactive).

For `Cc1c(NC(=O)CSc2nnnn2-c2ccc(C(=O)O)cc2)c(=O)n(-c2ccccc2)n1C`, the potentiation is -3.5% (inactive).

Take `CCN1CCN(C(c2ccc(C)cc2)c2c(O)cc(C)n(Cc3ccco3)c2=O)CC1` (stereo not given): the potentiation is 6.89% (inactive).

For the molecule `Cc1ccc2nc(COc3cccc(NC(=O)Nc4ccc(C)c(Cl)c4)c3)cc(=O)n2c1`, the potentiation was -1.63% (inactive).

Consider `O=C1/C(=C/c2cccs2)CCc2ccccc21`, for which the potentiation was 1.15% (inactive).

On to `CCN(CC)S(=O)(=O)c1ccc2[nH]cc(C(=O)NCCc3ccccc3)c(=O)c2c1`, for which the potentiation was -2.89% (inactive) and 46.8% (active).
